# Measurements published in the supplement of paper PMC6555819.
# Columns and labels:
# Assay in all cases: PBM binding z-score (relative to random genomic background probes); higher = stronger binding; sequences stand for … in GC…GCGATTGACAGCGTAGAATGAAGG
# [1] = system: RARb homodimer (NR concentration 270 nM)
# Summary of the method: (§1)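 Antibodies against each partner of ligand-free nuclear receptor dimers (one per run) detected binding on custom Agilent 4×180K protein-binding microarrays after 1 h incubation. The double-stranded probes had 34-nt variable regions carrying direct-repeat seeds, single-nucleotide variants, half-site ablations and random human genomic background sequences. Binding z-scores, from regression-normalized fluorescence, use the random background probes as reference.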
# [2] = system: RARg:RXRa (NR concentration 270 nM, RXRa partner concentration 90 nM)
# Summary of the method: as §1
# [3] = system: RARg homodimer (NR concentration 270 nM)
# Summary of the method: as §1
# [4] = system: RXRa DBDmut IVT, anti-RXR (DBD mutation: RXRa K156A/R161A, NR concentration 90 nM)
# Summary of the method: as §1
# [5] = system: RXRa homodimer (NR concentration 180 nM)
# Summary of the method: as §1
# [6] = system: THRa:RXRa (NR concentration 90 nM, RXRa partner concentration 90 nM)
# Summary of the method: as §1
# [7] = system: THRa homodimer (NR concentration 90 nM)
# Summary of the method: as §1
# [8] = system: VDR:RXRa (NR concentration 270 nM, RXRa partner concentration 90 nM)
# Summary of the method: as §1
# [9] = system: VDR homodimer (NR concentration 270 nM)
# Summary of the method: as §1
Sequence,PBM binding z-score [1],PBM binding z-score [2],PBM binding z-score [3],PBM binding z-score [4],PBM binding z-score [5],PBM binding z-score [6],PBM binding z-score [7],PBM binding z-score [8],PBM binding z-score [9]
CGTCCAAGGTTAATGCTAGGTCAGTGAAAGCATT,3.14,4.63,2.64,1.27,1.78,3.44,1.31,1.86,0.435
AGAACGAGGGCAATGACTTGATAGCACGGGTGGC,1.08,1.18,1.67,1.64,1.08,0.826,0.042,0.34,0.435
ATATGTAGGTTATCGTGTCATTCAGTTTGCGCAT,1.17,0.973,0.988,1.09,1.06,0.907,0.568,2.28,1.53
CCTAGTTGGTCAGGAGGTCAAACACCGGATATGA,4.15,5.37,4.68,1.15,5.72,3.5,1.99,4.09,3.16
TCATATAGGTAAATGCTAGGTGATAGTCCGATCT,-0.0324,0.496,0.457,1.37,0.854,0.78,0.138,0.757,0.168
TCTGACAGGTGAAGGTAACTCAGGTACGCAGTCG,0.819,0.644,0.639,0.827,0.901,1.5,0.158,0.667,0.222
CGTCCAAGGTCAGAGAGGGCAGTGAATGCCGAGT,4.41,4.86,5.33,3.24,3.8,3.96,1.86,6.5,3.51
TAGCCTAGGTCATTCACGGGCCAGTATAGAAAGC,2.73,4.9,4.23,1.96,2.7,2.91,0.437,2.28,1.43
TCTATTAGTAGAAGGGCAACCGACGAGTCCGTTT,0.923,0.406,0.636,1.23,0.785,-0.0492,-0.359,0.796,1.18
CGTCAAAGTTCAACTAAGATAACGTAAAGCACGC,3.75,5.82,6.58,4.65,5.25,2.98,0.329,4.2,3.75
CAAACTAGGTCACCGGAAGGTCAAAGGCCGCATG,5.41,8.42,7.47,1.23,6.36,4.56,2.79,5.88,2.8
AATACAGGGTCATCGTAGGACAGAGTACGCACAG,3.3,5.62,5.18,3.38,6.61,4.82,1.71,5.5,4.11
ATCTCCAGGTAAAAGTTCAGTGAATCCCGAGGAT,2.54,2.14,2.33,0.595,1.94,1.57,0.432,1.43,1.84
ATCTCTAGGTAAACATAGTTCAGTGAATGCAAAT,1.42,0.884,0.928,-0.105,0.495,1.07,0.425,1.34,0.447
TCTCGGAGGAGACGAAAGGTCAGAGCTCGACATC,4.19,3.79,3.46,0.134,4.08,2.42,0.0723,1.87,0.0625
CGTCAAAGTTCAACTAACGTAACGTAAAGCACGC,4.09,5.71,6.79,4.56,4.65,1.97,0.0138,4.1,3.38
